# From the supplement of paper PMC5499739
# The full ranking holds about 16,000 sequences; the median of “Z-score” is about -0.37, and the highest 2% start at about 3.2. Shown is part of a subset that was picked to be rich in the highest values.
# Tested on: RBM10 RRM1-ZnF (GST-tagged construct)
# Experiment: RNAcompete 7-mer binding Z-score; higher = stronger binding preference
# Method: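 RNAcompete: 20 pmol GST-tagged RBM10 RNA-binding constructs were incubated with a designed RNA pool of about 241,000 sequences up to 41 nt (1.5 nmol) on glutathione beads for 30 min at 4 °C and washed. Bound RNAs were identified by microarray hybridisation. Each RNA 7-mer is scored by a one-sided Z-score of its enrichment, computed over probes that contain the 7-mer within longer pool sequences.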
row,Sequence,RNAcompete 7-mer binding Z-score
1,AGAGGUG,2.04
2,CAUGGGG,2.42
3,UCGCAAU,-0.545
4,GUUUUGG,1.15
5,CACUAGC,-0.633
6,CCAACAC,-0.5
7,AGGGAAC,2.57
8,CGGGAGG,3.02
9,AAAGGUA,3.05
10,CUUGCCU,-0.824
11,GUCAGCU,-0.425
12,UAUGCCC,-0.6
13,AGGGGGG,2.76
14,GGUGGUG,3.56
15,UGUGGGA,2.87
16,GUGUGGA,2.98
17,UGAAGAA,0.228
18,GGGUAGU,3.11
19,GGGAGGG,4.74
20,UCUAAGG,-0.00896
21,CAUGAGG,1.03
22,UGGUGAU,1.2
23,AGGGCAG,2.11
24,GUCUCAU,-0.642

row,Sequence,RNAcompete 7-mer binding Z-score
1,GAUGGUG,3.27
2,UUUUGAU,-0.629
3,GCCAGUA,-0.288
4,GUGUGUC,0.137
5,AGGGGUU,2.52
6,AAGAAGA,1.11
7,CAAUGAA,-0.496
8,GAGGCAC,0.628
9,UCGAGGG,1.95
10,ACAGGGC,1.84
11,AAGGGAG,3.99
12,GAGGGAU,3.16
13,GCGGUGA,1.2
14,CAAGGGU,2.65
15,GGAGAGG,3.41
16,UGCGGGU,2.92
17,GGGCGAA,2.22
18,CUCGUGC,-0.789
19,UAAGGUA,1.5
20,GGUAGGC,1.92
21,UAGGGAG,3.25
22,AUGCGAG,0.569
23,AGAAGGU,3.26
24,CACCGCG,0.069

row,Sequence,RNAcompete 7-mer binding Z-score
1,GUUGGGG,4.26
2,UCGGGGA,1.6
3,UGUUGUC,-0.574
4,GUAGGGC,2.49
5,AGGGAUU,2.3
6,CGGCGGG,2.07
7,UAUGGGU,2.81
8,CGCUUAU,-0.649
9,AAGUGGA,3.31
10,AGUAUUC,-0.493
11,AGUCACG,0.0138
12,AUGGAUG,3.28
13,UUUUUAA,-0.652
14,GCCUGCU,-0.724
15,UAGGUUG,2.09
16,CGCCUAA,-0.694
17,CCCAAUG,-0.662
18,GUUUUAC,-0.591
19,UUAGAGG,1.31
20,GGAAGGA,4.79
21,CACGGGU,1.99
22,CUCAAUA,-0.802
23,GUGGGUG,4.14
24,CUGGAUC,-0.311

row,Sequence,RNAcompete 7-mer binding Z-score
1,GAGGAAA,2.27
2,UUGGGGA,2.82
3,AUAGAGG,1.55
4,UGUCUCU,-0.649
5,GGGGAUG,4.52
6,AAAAAGG,2
7,AGCAAUC,-0.435
8,GAAGUGU,1.08
9,AGAAUGG,3.27
10,AGGUACG,0.751
11,GCUGGGA,2.03
12,UGGAAGG,4.12
13,UCCCUGG,-0.24
14,CAUAGGG,1.51
15,AGGGGCG,2.28
16,UAGGAGG,2.77
17,UAGAUGG,2.26
18,UGGGGAG,3.36
19,UCGGGGU,2.07
20,CGAGCGU,0.0495
21,UGGGAAG,4.03
22,GGUAGGU,3.31
23,CUGGGAG,1.66
24,CGGUAAA,0.29

row,Sequence,RNAcompete 7-mer binding Z-score
1,AGGUUCA,-0.0285
2,CAGGGUC,1.09
3,GACCGGC,-0.532
4,AAGGGCG,3
5,AAAGGUG,3.71
6,AUAAAGU,-0.155
7,CUUAGUG,-0.282
8,UGGGUUG,3.04
9,ACUAUCU,-0.759
10,GUCAGCC,-0.448
11,CGAAAGG,2.19
12,AUAGCAG,0.358
13,AUAAAGG,1.64
14,CGGUUGA,1.01
15,UGCUGUG,-0.119
16,AGGGGUA,3.69
17,AGGGUAU,3.69
18,AUGGUGA,2.6
19,UGUGUGG,1.89
20,CUGAAUG,-0.285
21,ACUGCUG,-0.675
22,AUACUAG,-0.337
23,AAUGGGA,4.35
24,UUGGUCA,0.0788

row,Sequence,RNAcompete 7-mer binding Z-score
1,GCAGGGU,3.43
2,GGGAAUG,3.93
3,GUACUGA,0.0138
4,AGGUAGG,3.53
5,AUGAAGG,2.96
6,UUCUUUG,-0.659
7,GGUCGGU,1.24
8,GCAGGGA,2.92
9,AAGCAUG,-0.035
10,CAUCCGC,-0.847
11,UUGGCGA,0.605
12,GACGAAC,-0.181
13,UGGUGGC,1.8
14,GUCGGCU,-0.0252
15,CUUUAUG,-0.763
16,GAGGAAU,1.58
17,GGGUGUA,3.43
18,UGUAGGU,1.75
19,UCUGUGA,-0.581
20,CGGAAGG,2.53
21,CGAGGGU,3.7
22,CCGAAGG,0.179
23,AGGUGGU,2.18
24,GGGGAAU,3.41

row,Sequence,RNAcompete 7-mer binding Z-score
1,UGUAAAG,0.173
2,AAGGGAA,4.37
3,AAUUUGA,-0.399
4,ACUAGGG,2.03
5,UCCGAUA,-0.746
6,UGAGGCU,0.3
7,GAUGGGU,3.53
8,UGUACUA,-0.415
9,AAUAGGU,1.37
10,CAAUGGG,2.34
11,AUGAGGC,0.969
12,UUAAAAA,-0.444
13,GUGGCGC,0.992
14,AAAGUCC,-0.561
15,GGGAUUG,3.5
16,GUUAUUC,-0.513
17,ACAACCA,-0.464
18,GACGGGU,2.36
19,CCACUAC,-0.623
20,CGUAUGC,-0.542
21,AGCGGGG,4.14
22,GAUGGAU,2.6
23,CCGUGCC,-0.532
24,GUUUCGA,-0.396

row,Sequence,RNAcompete 7-mer binding Z-score
1,CAAGGGA,2.42
2,UAAGGAU,1.42
3,CACUCGC,-0.604
4,AAUGGAA,3.35
5,CAAGUAA,-0.275
6,CUCAAUC,-0.769
7,AUGUGGG,3.84
8,GACAGCC,-0.539
9,CCUUAUA,-0.87
10,GACUGGG,2.42
11,GCGGGAG,2.86
12,UGAAAAG,0.381
13,CAAGGUG,1.76
14,UAGGAGA,1.94
15,GGGGUAU,3.17
16,AGCGGAU,3.22
17,UGGAUAU,1.17
18,CGGUGAA,0.595
